# Source: PubChem (several laboratories)
# Most compounds without a hit are left out; they make up all but 4.1% or so of the library.
# MazEF act – increases E. coli MazEF RNase cleavage of RNA; P0AE70; FAM/BHQ RNA-DNA oligo cleavage fluorescence, 5 h; activation, % at 20 µM; 350,000 tested, 0.32% active; in the data active = activation above about 50%
# Target sequence (P0AE70 whole entry, looked up): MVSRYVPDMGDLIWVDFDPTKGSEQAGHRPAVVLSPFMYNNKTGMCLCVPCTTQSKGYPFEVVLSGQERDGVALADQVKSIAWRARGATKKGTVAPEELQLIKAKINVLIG
# BoNT-F LC inh – BoNT F light chain protease inhibition | Multiplex microsphere protease cleavage assay, flow cytometry | 360,000 tested, 0.22% active | inhibition, % at 10 µM; in the data active = inhibition above about 35%, passing the limit was not always enough; inconclusive = no clear call, values can overlap the other calls
# BoNT A protease – inhibitors of Botulinum neurotoxin A light chain protease | inhibition, % at 10 µM | 360,000 tested, 0.17% active | multiplex microsphere protease substrate cleavage, flow cytometry
# Bead autofluor – compound fluorescence in toxin protease inhibitor counterscreen; compound autofluorescence counterscreen, microsphere flow cytometry; stronger effect = higher value; fluorescence intensity (concentration not given with the values); 360,000 tested, 3.1% active; in the data active = fluorescence intensity above about 16000; inconclusive = no clear call, values can overlap the other calls
# Anthrax LF prot – blocks Bacillus anthracis lethal factor protease | inhibition, % at 10 µM | 360,000 tested, 0.12% active | multiplex microsphere protease cleavage assay, LF | P15917
# DUSP3 inh – blocks human VHR1 dual specificity phosphatase; AID 1654; inhibition, % at 13.3 µM; P51452; 290,000 tested, 0.52% active; recombinant VHR phosphatase, pNPP absorbance; in the data active = inhibition above about 50%
# Target sequence (P51452 whole entry, looked up): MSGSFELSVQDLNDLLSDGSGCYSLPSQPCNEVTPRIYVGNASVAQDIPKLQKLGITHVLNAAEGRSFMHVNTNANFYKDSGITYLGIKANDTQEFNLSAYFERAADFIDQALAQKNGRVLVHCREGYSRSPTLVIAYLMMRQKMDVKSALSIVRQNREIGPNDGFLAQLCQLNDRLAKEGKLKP
# Hits are given with their value; 0 = inactive; ? = inconclusive; - = no result shown; ! = not active in a repeat. Cut-off read from the data, not from the text of the source, unless noted: active = inhibition above about 30%; inconclusive = no clear call, values can overlap the other calls; inactive = below that.
SMILES,MazEF act,BoNT-F LC inh,BoNT A protease,Bead autofluor,Anthrax LF prot,DUSP3 inh
O=C(NC(=S)NNC(=O)c1cccs1)c1ccco1,0,0,0,23561,0,0
CCN(CC)C1=CC2=CC(=C(C#N)C#N)CCC2CC1 (configuration not stated),-,61.8,0,39639,0,0
CN(C)CCNC(=O)c1ccc(CS(=O)(=O)c2c(Cl)cccc2Cl)o1,0,0,0,0,0,0
COc1ccc(CCN2CC(C(=O)NCCc3ncccc3C)CCC2=O)cc1 (configuration not stated),0,0,0,0,0,-
COc1ccc(S(=O)(=O)N(C)c2ccc(C(=O)NCCC(C)C)cc2)cc1,0,0,?,19593,0,0
O=C(Nc1cccnc1)c1c(F)cccc1F,0,0,?,16636,0,0
Cc1ccccc1NC(=O)c1c(F)c(F)c(F)c(F)c1F,0,0,0,16318,0,0
CCn1c2ccccc2c2cc(NC(=O)CSc3nnc(-c4ccc(OC)cc4)n3N)ccc21,0,0,0,24502,0,0
OCCNCCCOc1ccc(Cl)cc1Br,0,0,0,22475,0,0
Cc1cc(C)n(-c2ccc(OCC(=O)O)nn2)n1,0,0,0,23964,0,0
COc1ccc(OC)c(Nc2nc(-c3cccc([N+](=O)[O-])c3)nc3ccccc23)c1,0,0,0,25968,0,0
Cc1cc(C)c(S(=O)(=O)N(CC(=O)N2CCOCC2)C2CCCCC2)c(C)c1,0,0,0,0,0,0
COc1cc2c(cc1OC)CN(C(C)C(=O)Nc1ccc(NC(C)=O)cc1)CC2 (configuration not stated),0,0,0,17392,0,0
CCOc1cccc(C(=O)N(Cc2ccc(F)cc2)C2CCS(=O)(=O)C2)c1 (configuration not stated),0,0,?,21464,0,0
CC(=O)c1ccc(NC(=O)c2cccs2)cc1,0,0,0,0,0,0
CS(=O)(=O)N1CCN(c2ccccc2NC(=O)c2ccc(-c3ccc(Br)cc3)o2)CC1,0,0,0,16514,0,0
CCOC(=O)CNc1c(-c2ccc(O)cc2)nc2ccccn12,0,0,0,23116,0,0
CCOC(=O)N1CCN(C(=S)NCCOC)CC1,0,0,0,18608,0,0
Cc1cc(N2CCN(S(=O)(=O)c3ccc(Br)cc3)CC2)n2ncnc2n1,0,0,0,0,0,0
Cc1c(OCC(=O)NCc2ccncc2)ccc2c3c(c(=O)oc12)CCCC3,53,0,0,0,0,0
Cc1ccc(NC(=O)C2(S(=O)(=O)c3ccc(Cl)cc3)CC2)c(Br)c1,0,0,0,0,0,0
CCN(CC)c1ccc(C=N/C(C#N)=C(\N)C#N)cc1,0,0,0,17577,0,0
COc1cc(OC)c(C2CC(=O)N3CN(c4ccccc4)CSC3=C2C#N)cc1OC (configuration not stated),0,0,?,20460,0,0
Cc1ccnc(NC(=O)CCCOc2cc(=O)n(C)c3ccccc23)c1,0,0,?,21080!,0,0
Cc1cccc(N=c2c([N+](=O)[O-])nn(-c3ccc(Cl)cc3)n2O)c1,0,0,0,0,0,0
SMILES,MazEF act,BoNT-F LC inh,BoNT A protease,Bead autofluor,Anthrax LF prot,DUSP3 inh
O=C(CN1C(=O)CC(c2ccco2)Sc2ccccc21)Nc1ccccc1F (configuration not stated),0,0,0,0,0,0
Cc1cc(NC(=O)CSc2nc3sc4c(c3c(=O)n2C)CCCC4)no1,0,0,0,17695,0,0
COCCNc1nc2c(c(=O)n(Cc3ccc(OC)cc3)c(=O)n2C)n1C,0,0,0,22936,0,0
O=C(Nc1ccc(F)cc1F)c1ccc(S(=O)(=O)NCc2ccco2)cc1,0,0,0,0,0,-
CC1(C)Cc2c(cnn2-c2ccccc2)C(NC(=O)CCc2ccc(=O)[nH]n2)C1 (configuration not stated),0,0,0,0,0,0
COc1ccc(-n2nnc3c(=O)n(Cc4cc(C)ccc4C)cnc32)cc1,0,0,0,17509,0,0
CCc1cc[n+](/C(C(=S)Nc2cccc(C)c2)=C(/[O-])c2ccc(C)c([N+](=O)[O-])c2)cc1,0,0,31.6,0,0,0
Cc1ccc(NC(=O)CCC(=O)N2CCN(S(=O)(=O)c3ccc(C)cc3)CC2)cc1,0,0,0,0,0,-
Cc1cc(NC(=O)CSc2nnc3ccc(-c4ccc(F)cc4)nn23)no1,0,?,?,?,?,-
CCOC(=O)c1sc(NC(=O)Cn2nnc3sc4c(c3c2=O)CCCC4)nc1C,0,0,0,0,0,0
Cc1ccc(C2Cc3cc(O)c(O)cc3CN2)cc1 (configuration not stated),0,0,0,0,0,-
CCN1C(=O)C(Cc2nc3ccccc3c(=O)n2-c2ccccc2)c2ccccc21 (configuration not stated),0,0,?,19070,0,0
O=C(Nc1ccccc1C(=O)O)c1cc(S(=O)(=O)N2CCCCCC2)ccc1Cl,0,0,0,0,0,0
Cc1cccc(NC(=S)NNC(=O)c2csc(C)c2)c1,0,0,0,0,0,0
CCOC(=O)C1=C(C)NC2=C(C(=O)CCC2)C1c1cccnc1 (configuration not stated),0,0,0,23612,0,0
COc1ccc(C(=O)NNS(=O)(=O)c2ccc(OC)cc2)cc1,0,0,0,0,0,58.2
COC(=O)c1ccccc1NC(=O)N1CCN(C/C=C/c2ccccc2)CC1,0,0,0,20603,0,0
Nc1c(C(=O)NC23CC4CC(CC(C4)C2)C3)sc2nc3c(c(C(F)(F)F)c12)CCC3,0,0,?,24363,0,0
COc1cc(C(O)c2nc3ccccc3n2C(C)C)cc(OC)c1OC (configuration not stated),0,0,0,0,0,0
Cn1c2c(c(=O)n(C)c1=O)CN(CCCN1CCOCC1)CN2,0,0,0,16352,0,0
COc1cc(OC)c(C(=O)c2ccccc2[N+](=O)[O-])c(OC)c1,0,0,0,0,0,-
Cc1cc(C(F)(F)F)n2nc(C)c(-c3ccc(Cl)cc3)c2n1,0,0,0,0,0,0
O=C1Nc2cc(C(=O)NCC3CCCO3)ccc2S/C1=C/c1ccccc1F (configuration not stated),0,0,0,0,0,54.2
COCCNC(=O)C1CCCN(C(=O)c2ccc3c(c2)C(C)(C)CCC3(C)C)CC1 (configuration not stated),-,0,0,0,0,-
COc1cccc(NC(=O)C2(C)CCN2Cc2ccccc2OC(F)F)c1 (configuration not stated),-,0,0,0,0,-
SMILES,MazEF act,BoNT-F LC inh,BoNT A protease,Bead autofluor,Anthrax LF prot,DUSP3 inh
CCOC(=O)c1cnc(-n2nc(C)cc2C)nc1NC(C)c1ccccc1 (configuration not stated),0,0,0,16140,0,0
COc1ccc(C(C)NC(=O)c2ccoc2C)cc1OC (configuration not stated),0,0,0,24236,0,0
Cc1ccc(S(=O)(=O)CCSc2n[nH]c(=O)n2-c2ccc3c(c2)OCCO3)cc1,0,-,-,-,-,0
Cc1cc(C)c(S(=O)(=O)c2ccc(C(C)(C)C)cc2)c(Cl)n1,0,0,0,0,0,52.6
Cc1ccccc1CC1(C)C(=O)Nc2ccc(S(=O)(=O)NC3CCCCC3)cc21 (configuration not stated),-,0,0,0,0,-
O=C(COc1ccccc1)Nc1cccc(-c2nc3ccccc3[nH]2)c1,0,0,0,0,0,0
